Molecules are shown by their SMILES. Among all 59,000 compounds or so, about 6,500 (11%) were called active. Roughly 15% stayed inconclusive and do not appear here. This is one part of a sample in which actives are shown more often than they occur. Cut-off read from the data, not from the text of the source: active = max dye-equivalent concentration above about 10 nM; inconclusive = mostly about 1.1 nM to 9.6 nM; inactive = weaker than that.

A short description of this test: qHTS Assay for Spectroscopic Profiling in A350 Spectral Region. The conditions noted are these: Compound autofluorescence, 340/450 nm, Alexa 350 dye-equivalents; stronger effect = higher value.
For the molecule `Cn1c(SCC(=O)c2cccs2)nnc1-c1ccco1`, the max dye-equivalent concentration entry is “inactive”. The result for `CSc1ccc(S(=O)(=O)Nc2cccc(F)c2)cc1` reads “inactive”; that for `COc1ccccc1CN1CC2(CCN(S(=O)(=O)c3ccccc3)CC2)C1`, “inactive”.

In the case of `O=C(NCCCNC(=O)NC1CCCCC1)NC1CCCCC1`, the max dye-equivalent concentration entry is “inactive”. The entry for `NS(=O)(=O)c1cc(C(=O)O)c(Cl)c([N+](=O)[O-])c1Cl` is “inactive”.

With `CCOc1ccccc1NC(=O)Nc1cc(OC)ccc1OC`, the max dye-equivalent concentration entry is “inactive”.

For `CCOc1cccc(-n2nnnc2-c2ccc(OC)cc2)c1`, the max dye-equivalent concentration entry was “inactive”. The entry for `Cc1ccccc1-c1nnn(CC(=O)c2ccc(S(=O)(=O)N3CCCC3)cc2)n1` is “inactive”; for `CCC(=O)Nc1ccc(C(=O)Nc2ccc3c(c2)C(=O)N(CC2CCCO2)C3=O)cc1` (stereo unspecified) it is 150 nM (active); for `CCc1nc(C)cn1S(=O)(=O)c1cc(OC)c(C)cc1C` it is “inactive”. The result for `Cc1cc(C)cc(NC(=O)C2CCN(c3nc(C)cc(C)n3)CC2)c1` reads “inactive”; that for `Cc1ccsc1C(=O)OCC(=O)c1cc2ccccc2o1`, “inactive”. The result for `CC(C)CCNc1nc(N2CCCC2)c2c(c1C#N)CCN(C)C2` reads 33 nM (active). Turning to `CC(C)c1nc2oc3c(N4CCN(C)CC4)ncnc3c2c2c1CCC2`, the max dye-equivalent concentration entry was “inactive”. For the molecule `Cc1ccc(S(=O)(=O)NCC(=O)OCC(=O)N2CCc3ccccc32)cc1`, the max dye-equivalent concentration entry was “inactive”. The result for `O=C(CN(CC1CCCO1)C(=O)CNS(=O)(=O)c1ccccc1)NCc1ccccc1` (stereo unspecified) reads “inactive”. Consider `COc1ccccc1CNC(=O)C1CCN(S(C)(=O)=O)CC1`, for which the max dye-equivalent concentration result was “inactive”.

`Cc1nc(SCC(=O)Nc2cc(C)on2)c2c(C)c(C)sc2n1`: the max dye-equivalent concentration entry was “inactive”. The entry for `CC1Cc2cc(/C(O)=C3\C(=O)C(=O)N(CCN4CCOCC4)C3c3ccccc3F)ccc2O1` (stereo unspecified) is “inactive”; for `COc1ccccc1-n1nnnc1S(=O)(=O)Cc1ccc(Cl)cc1` it is “inactive”; for `Cc1cn(C2C=CC(CO)O2)c(=O)[nH]c1=O` (stereo unspecified) it is “inactive”.

Consider `O=C(O)c1ccc(-n2cccc2)cc1O`, for which the max dye-equivalent concentration result was “inactive”. The result for `CC(Sc1nncs1)C(=O)NCc1ccc2c(c1)OCO2` (stereo unspecified) reads “inactive”; that for `Clc1ccc(C=Nc2ccc3c(c2)Cc2ccccc2-3)c(Cl)c1`, “inactive”. The entry for `COc1ccc(NC(=O)CN(C)S(=O)(=O)c2ccccc2)cc1OC` is “inactive”. The result for `O=C(Nc1cnccn1)c1cccnc1` reads “inactive”; that for `COc1ccc(Cc2nnnn2CC(=O)O)cc1`, “inactive”. Regarding `N#Cc1c(N)n(CCOC(=O)c2ccc(Cl)cc2)c2nc3ccccc3nc12`, the max dye-equivalent concentration is 610 nM (active). For `CC(=O)Nc1cccc2c1[n+]([O-])c(C)c(C)[n+]2[O-]`, the max dye-equivalent concentration result was “inactive”. The entry for `CCCCOc1ccccc1/C=c1/sc2nc(-c3oc4ccccc4c3C)nn2c1=O` is “inactive”; for `CCOC(=O)c1c(C(C#N)C#N)cc(C)nc1C` it is “inactive”; for `CC(=O)NC(C)c1nc2ccccc2n1Cc1ccccc1F` (stereo unspecified) it is “inactive”. The result for `CC(C)C(=O)Nc1cccc(C(=O)Nc2ccc3c(c2)OCO3)c1` reads “inactive”. Regarding `CC1(C)C2CCC1(C)C(OC(=O)CCn1ccnc1)C2` (stereo unspecified), the max dye-equivalent concentration entry is “inactive”. With `C=CCNC(=O)C12CC3CC(C1)CC(C(=O)NCC=C)(C3)C2`, the max dye-equivalent concentration entry is “inactive”. The result for `Cc1ccc(S(=O)(=O)NCc2nc3ccccc3c(=O)n2N)cc1` reads “inactive”; that for `COCc1nc2ccccc2n1Cc1ccccc1Br`, “inactive”. The result for `O=P(c1ccc2c(c1)OCCO2)(N1CCOCC1)N1CCOCC1` reads “inactive”. The result for `Cn1c(=O)cc(SCC(=O)N2CCCC2)c2cc(Cl)ccc21` reads 12 nM (active); that for `COc1ccc(Oc2ncc3nc(C)c(=O)n(-c4ccccc4)c3n2)cc1`, “inactive”; that for `CCn1c(Cc2ccccc2)nnc1SCc1nc2ccccc2c(=O)[nH]1`, “inactive”. Turning to `CN1CCc2[nH]nc(-c3n[nH]c4c3CN(C)CC4)c2C1`, the max dye-equivalent concentration result was “inactive”. Regarding `COc1ccccc1Cc1nc(-c2ccc(C)cc2)no1`, the max dye-equivalent concentration was 17 nM (active). The result for `CCOc1ccc(NS(=O)(=O)c2ccc(OCC(=O)NCCCOC)cc2)cc1` reads “inactive”; that for `O=C(CSc1nc2ncccc2[nH]1)Nc1ccc2c(c1)OCCO2`, “inactive”; that for `O=C(CN1C2CCC1CC(NC(=O)C1CC1)C2)NCc1ccccc1` (stereo unspecified), “inactive”. The result for `O=C(CCCN1C(=O)C2C3C=CC(C3)C2C1=O)N1CCN(c2ccccc2)CC1` (stereo unspecified) reads “inactive”; that for `O=C(NCc1ccc(Cl)cc1)c1cc2c(nc3sccn32)s1`, “inactive”. For `CCOC(=O)N1CCN(Cc2oc(CO)cc(=O)c2O)CC1`, the max dye-equivalent concentration entry is “inactive”. The result for `CCCn1c(SCC(=O)Nc2cccc(C(=O)OCC)c2)nnc1-c1ccoc1C` reads “inactive”. The figure for `Cn1c(=S)c2[nH]c(SCCCc3ccccc3)nc2n(C)c1=O` is 12 nM (active); for `Cc1cc(C)cc(OCc2nnc(SCC(=O)OC3CCCCC3)o2)c1` it is “inactive”; for `O=C(Cn1nnc(-c2ccccc2)n1)NCc1ccc2c(c1)OCO2` it is “inactive”.

Consider `CCOC(=O)N1CCN(C(=O)C2CCN(c3ncnc4c3sc3cccc(F)c34)CC2)CC1`, for which the max dye-equivalent concentration is 18 nM (active). The result for `Oc1cc2c(cc1O)CN(C(=S)NCCc1ccc(Cl)cc1)CCC2` reads “inactive”; that for `CCCCN(CC)CCCNC(=O)CS(=O)(=O)Cc1nc(-c2cccc(OC)c2)oc1C`, “inactive”; that for `CC(=O)C1C(c2cccc(Oc3ccccc3)c2)NC(=O)NC1(O)C(F)(F)F` (stereo unspecified), “inactive”. The result for `COc1ccc(-n2c(SCC(=O)NCc3cccs3)nnc2-c2ccoc2C)cc1` reads 27 nM (active); that for `O=C(CSc1nnc(-c2cnccn2)n1Cc1ccco1)c1ccc(Cl)c(Cl)c1`, “inactive”.

Take `Cc1cccc(N2CCN(S(=O)(=O)c3ccc4c(c3)c(=O)n(C)c(=O)n4C)CC2C)c1` (stereo unspecified): the max dye-equivalent concentration entry was “inactive”. The figure for `CCOC(=O)CCc1c(C)c(C#N)c2[nH]c3ccccc3n2c1=O` is 5400 nM (active); for `COC(=O)c1cnn2c(C(F)(F)F)cc(-c3ccco3)nc12` it is 870 nM (active). As to `CCOc1cc(NC(=O)c2ccco2)c(OCC)cc1NC(=O)COc1ccccc1`, the max dye-equivalent concentration was 78 nM (active).

`CCOC(=O)N1CCN(C(=O)c2ccc3nc4cc(Cl)ccc4c(=O)n3c2)CC1`: the max dye-equivalent concentration is 1300 nM (active). The result for `CCOC(=O)c1c(NC(=O)CCC(=O)NCc2ccco2)sc2c1CCCC2` reads “inactive”; that for `CCCC[C@H]1C(=O)N(c2ccccc2)N(c2ccc(O)cc2)C1=O`, “inactive”.

On to `O=C(c1csnn1)N1CCC2(CCN(Cc3nccs3)CC2)CC1`, for which the max dye-equivalent concentration entry is “inactive”. The entry for `c1coc(-c2nc3nc4ccccc4n3nc2-c2ccco2)c1` is “inactive”; for `CCCOP(=O)(c1ccc(N(C)C)cc1)C(O)c1cc(OC)c(OC)c(OC)c1` (stereo unspecified) it is “inactive”.

Turning to `COc1ccccc1NC(=O)C1=C(C)Nc2nnnn2C1c1cccc(Br)c1` (stereo unspecified), the max dye-equivalent concentration entry was “inactive”.

For the molecule `O=c1c(-c2ccc(F)cc2)nc2cnc(N3CCNCC3)nc2n1Cc1cccs1`, the max dye-equivalent concentration is 16 nM (active). The result for `Cc1nc2nc(COc3ccccc3)[nH]n2c(=O)c1Cc1ccccc1` reads “inactive”; that for `O=S1(=O)CCN2C(=N1)SC1=C2CCN(Cc2ccccc2)C1`, “inactive”. The entry for `CCNC(=O)CCc1nc(-c2ccc(C(C)(C)C)cc2)no1` is “inactive”. The result for `COc1ccc(-c2c3c(=O)n(C)c(=O)n(C)c3cn2NC(C)=O)cc1` reads 2600 nM (active); that for `CCOC(=O)N1CCN(C(=O)c2n[nH]c(=O)c3ccccc23)CC1`, “inactive”. As for `CCOC(=O)c1oc2ccccc2c1NC(=O)c1cccs1`, the max dye-equivalent concentration is 21 nM (active). The entry for `CCOC(=O)c1c(C)[nH]c(C)c1C(=O)CSc1nc(N)cc(N)n1` is “inactive”; for `CCc1ccccc1NC(=O)CSc1nnc([C@@H](NC(=O)OC(C)(C)C)C(C)C)o1` it is “inactive”. As for `O=C(NCCc1ccc2c(c1)OCCO2)c1cc2ccccc2o1`, the max dye-equivalent concentration result is “inactive”.

With `CN1CCN(Cc2nc3c(c(=O)n(C)c(=O)n3C)n2Cc2cccc3ccccc23)CC1`, the max dye-equivalent concentration entry is “inactive”. Regarding `CCOc1ccccc1NC(=O)CCN1CCN(S(=O)(=O)c2ccc(OC)cc2)CC1`, the max dye-equivalent concentration entry is “inactive”. The result for `c1cncc(CNc2ccnc(-c3ccc4c(c3)OCO4)n2)c1` reads 15 nM (active); that for `COCCn1c(C)cc(C(=O)CSc2ncnc3sc4c(c23)CCC4)c1C`, “inactive”; that for `COC(=O)c1[nH]c2ccccc2c1NC(=O)CN1CCCc2ccccc21`, “inactive”. The entry for `CCCN1CCN(CCCNC(=O)CN2C(=O)COc3ccccc32)CC1` is “inactive”; for `O=C(COC(=O)CCC(=O)c1cccs1)NCc1ccco1` it is “inactive”; for `O=C(NCc1ccco1)c1cc(-c2cccnc2)nc2ccc(Cl)cc12` it is “inactive”. The entry for `O=C(COc1ccc(F)cc1)N(CC1=CCS(=O)(=O)C1)c1ccccc1` is “inactive”. Consider `CC(C)Oc1ccc(C2NC(=O)NC2=O)cc1` (stereo unspecified), for which the max dye-equivalent concentration result is “inactive”.

Regarding `COc1ccc(CNC(=O)c2cc3c(=O)n4ccccc4nc3n(CC3CCCO3)c2=N)cc1` (stereo unspecified), the max dye-equivalent concentration is 290 nM (active). The entry for `Cc1cc(C(=O)OCC(=O)NCc2ccco2)c(C)n1-c1ccccc1` is “inactive”; for `CC(=O)/C(=N\N=C(N)N)c1ccccc1` it is “inactive”; for `COc1cc2nc(N3CCN(C(=O)[C@@H]4CCCO4)CC3)nc(N)c2cc1OC` it is 830 nM (active). With `Cc1nc2cnc(N3CCNCC3)nc2n(CCc2ccccc2)c1=O`, the max dye-equivalent concentration is 60 nM (active). For the molecule `CCOC(=O)CC1=CC(=O)Nc2ccccc2N1`, the max dye-equivalent concentration result was “inactive”. Consider `NC[C@@H]1O[C@H](O[C@@H]2[C@H](O[C@@H]3O[C@H](CO)[C@@H](COC[C@H]4O[C@@H](CN)[C@@H](O)[C@@H](O)[C@@H]4N)[C@@H]3O)[C@@H](O)[C@@H](N)C[C@H]2N)[C@@H](N)[C@H](O)[C@@H]1O`, for which the max dye-equivalent concentration result was “inactive”.

For `COCCn1nnnc1CN1CCC(NC(=O)Nc2cccc(OC)c2)CC1`, the max dye-equivalent concentration result was “inactive”.

Turning to `Cc1ccnc(N2CCN(C(=O)CSc3nc4ccccc4nc3N3CCCCC3)CC2)c1`, the max dye-equivalent concentration is 28 nM (active). The entry for `O=C(C1CCN(S(=O)(=O)c2cccs2)CC1)N1CCCCCC1` is “inactive”; for `COc1ccc2c(c1OC)C(=O)OC2c1c(O)nc(SC)n(-c2ccccc2)c1=O` (stereo unspecified) it is “inactive”.
